Sampled rows, rich in hits. Any-hit rate of the full collection: about 9%.
BAZ2B block: blocks human BAZ2B. AlphaScreen BAZ2B-H3K14Ac peptide displacement. Potency, µM (titrated, usually from 114 µM), without a hit: at the highest dose activity change, negative = inhibition, hits mostly inhibitors. 360,000 compounds, 4.4% hits. AID 504333; also: % is scaled to controls: 0 for no effect and ±100 for the full control effect; nearly all actives have a fitted effect of over 60% in size
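Complex of BAZ2B and biotin-H3K14Ac (50 nM apiece) forms over 30 min at RT, then faces library compounds up to 110 uM for another 30 min; AlphaScreen beads added, 20 min dark incubation, luminescence read.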
PLK1 PBD inh: inhibitors of human PLK1 polo-box domain binding; P53350; Plk1 PBD binding of FITC phosphopeptide, fluorescence polarization; Potency, µM, without a hit: max response, negative = inhibition, usual class: inhibitors; 360,000 compounds, 2.8% hits; also: series mostly up to about 57 µM; % is scaled to controls: 0 for no effect and ±100 for the full control effect; nearly all actives have a fitted effect of over 65% in size
Target sequence (P53350 whole entry, looked up, the tested form may be a part): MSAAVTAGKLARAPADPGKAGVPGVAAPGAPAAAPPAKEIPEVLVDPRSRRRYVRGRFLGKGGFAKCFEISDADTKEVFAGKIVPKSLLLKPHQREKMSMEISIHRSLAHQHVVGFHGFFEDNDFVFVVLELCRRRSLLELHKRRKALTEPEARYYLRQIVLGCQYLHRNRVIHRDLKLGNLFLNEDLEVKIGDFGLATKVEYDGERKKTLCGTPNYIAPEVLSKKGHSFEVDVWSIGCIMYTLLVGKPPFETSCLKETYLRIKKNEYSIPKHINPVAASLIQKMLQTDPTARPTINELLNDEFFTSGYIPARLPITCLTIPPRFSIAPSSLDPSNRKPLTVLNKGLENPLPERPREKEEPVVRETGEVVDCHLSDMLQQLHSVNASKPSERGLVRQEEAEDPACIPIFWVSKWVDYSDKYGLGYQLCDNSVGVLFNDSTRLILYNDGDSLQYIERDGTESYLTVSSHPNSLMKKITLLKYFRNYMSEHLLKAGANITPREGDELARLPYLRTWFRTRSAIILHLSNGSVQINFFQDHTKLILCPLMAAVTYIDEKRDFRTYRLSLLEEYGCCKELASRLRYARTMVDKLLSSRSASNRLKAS
HP1b binding inh: blocks HP1-beta chromodomain binding to methylated histone tails. AlphaScreen HP1-beta / biotin-H3K9me3 peptide binding. Potency, µM (top dose mostly 114 µM), without a hit: at the highest dose activity change, negative = inhibition, most hits filed as inhibitors. 390,000 compounds, 0.56% hits. P83916; also: nearly all actives have a fitted effect of over 70% in size
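Compound inhibition of the preformed complex between 50 nM HP1-beta and 50 nM biotinylated H3K9me3 peptide was read by AlphaScreen. Buffer was PBS pH 7.4 with 0.01% Tween-20. Incubations ran 30 min at room temperature, with 10 ug/mL donor/acceptor beads.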
12-LOX inh: ALOX12 (human) lipoxygenase inhibition | P18054 | purified 12hLO, xylenol orange hydroperoxide absorbance | Potency, µM (doses to about 108 µM), without a hit: at the top dose activity change, negative = inhibition, hits mostly inhibitors | 580,000 compounds, 1.1% hits; also: % is scaled to controls: 0 for no effect and ±100 for the full control effect
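Purified human 12hLO (150 nM final) in 25 mM Hepes, 0.01% Triton X-100, pH 7.0 was preincubated 15 min at room temperature with compound. Then 40 uM arachidonic acid was added, 30 min. Hydroperoxide was read by Fe-XO absorbance ratio 573/405 nm.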
G9a inh: blocks human histone lysine methyltransferase G9a | Q96KQ7 | G9a H3K9 monomethylation, AlphaScreen, 2 h | Potency, µM (top dose mostly 102 µM), inactives show at the top dose activity, negative = inhibition, most hits filed as inhibitors | 350,000 compounds, 8.8% hits | AID 504332; also: % is scaled to controls: 0 for no effect and ±100 for the full control effect; nearly all actives have a fitted effect of over 75% in size
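AlphaScreen detection with an anti-monomethyl H3K9 antibody quantified product after a 2 h room-temperature reaction containing 500 nM biotinylated H3K9 peptide, 20 µM SAM and 20 nM enzyme, which had been preincubated 15 min with compound.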
JMJD2A Tudor: blocks the human JMJD2A Tudor domain; AlphaScreen JMJD2A-Tudor / H3K4me3 peptide binding; Potency, µM (top dose mostly 114 µM), without a hit: top-dose activity change, negative = inhibition, usual class: inhibitors; 390,000 compounds, 4.4% hits; AID 504339; also: % is scaled to controls: 0 for no effect and ±100 for the full control effect; nearly all actives have a fitted effect of over 50% in size
* = called active by the depositor; ? = inconclusive; . = no result given; [ ] = dose if it differs, or a comment. Calls follow the shape of the dose curve; as a rule, active = well fitted curve in the direction sought with a large enough effect; inconclusive = small, poorly fitted or top-dose-only effect, or another doubt; inactive = no such curve, though single readings can be large; an effect the other way counts as inactive or inconclusive. Potency is read from the fitted curve at half-maximal effect.

SMILES	BAZ2B block	PLK1 PBD inh	HP1b binding inh	12-LOX inh	G9a inh	JMJD2A Tudor
CCN1CCN(c2cc3c(nn2)Oc2ccccc2N3C)CC1	5%	-1%	15%	10%	50µM*	12%
CCOc1ncccc1C(=O)N1CCc2[nH]nc(-c3ccccc3F)c2C1	.	.	.	30%	.	.
CCN(CC)c1ccc(/C=N/NC(=S)NCc2ccccc2)c(O)c1	22µM*	-10%	-9%	?	-13%[59 µM]	-26%
O=C1N/C(=N\S(=O)(=O)Cc2ccccc2)S/C1=C/c1cc([N+](=O)[O-])ccc1O	-32%	-3%	13%	-29%	40µM*	-27%
COc1ccc(-c2n[nH]c3c2C(c2ccc(O)cc2)N(c2ccc(Br)cc2)C3=O)cc1 (configuration not stated)	.	.	21%	?	-39%[59 µM]	-29%
CCNC(=S)NN=C1CCC(C(C)(C)C)CC1 (configuration not stated)	79µM*	0%	-8%	0%	?	-29%
CCN1/C(=C2\C(=O)N(c3ccccc3)N=C2C)C=Cc2cc(C)ccc21	56µM*	-8%	21%	?	?	-8%
CN1C(=O)c2cccc(N(C)C)c2C1=O	12%	-10%	36%	5%	6%	4%
O=C(N/N=C/c1ccccn1)c1cc(-c2ccc(Br)s2)[nH]n1	-10%	6%	-1%	0%	6%	-30%
CCC(NC(=O)Nc1ccc(OC)c(OC)c1)c1c(-n2cccc2)sc2c1CCN(C)C2 (configuration not stated)	50µM*	.	?	?	?	?
CSc1ncc(Cl)c(C(=O)N(Cc2ccc(N(C)C)cc2)Cc2ccco2)n1	18µM*	.	?	-29%	13µM*	22µM*
COCCN1CCn2c(nc3cc([N+](=O)[O-])ccc32)C1	-24%	-14%	60%	1%	35µM*	-3%[11.4 µM]
O=C(c1cc2ccccc2[nH]1)N1CCc2ccccc2C1	.	.	.	0%	.	.
NC(=O)N/N=C\c1cc(Br)ccc1O	5%	-8%	22%	-15%	4%[59 µM]	-15%
COc1ccccc1N1CCN(Cc2nc3ccccc3[nH]2)CC1	-8%	-5%	28%	2%	-5%	-13%
CN(C)S(=O)(=O)c1cccc(NC(=O)c2ccc(NS(=O)(=O)c3ccc(F)c(F)c3)cc2)c1	.	.	.	-12%	.	.
Cc1cc(=O)[nH]c(NN=Cc2c(Cl)cccc2Cl)n1	.	-2%	29%	-6%	.	-30%
CC(C)c1ccc2occ(CC(=O)N(Cc3ccc(F)cc3)C3CCS(=O)(=O)C3)c2c1 (configuration not stated)	-9%	.	20%	?	-2%[59 µM]	-24%
S=c1[nH]nc(CCc2nc3ccccc3[nH]2)n1-c1ccccc1	-11%	-5%	16%	-8%	?	-94%
COCC1CN(C(C)=O)CC12CCN(C(=O)C1CNC1)CC2 (configuration not stated)	.	.	.	25µM*	.	.
Cc1ccc(-c2csc3n[nH]c(=S)n23)cc1	28µM*	-29%	?	?	1.4µM*	1.1µM*
CC(C)c1nnc(NC(=O)CSc2nc3ccccc3[nH]2)s1	-1%	-20%	37%	-3%	-24%	-8%
O=[N+]([O-])c1cc([N+](=O)[O-])c2cccnc2c1Oc1ccccc1O	28µM*	3.4µM*	71µM*	?	3.2µM*	22µM*
NCCc1c(-c2ccccc2)n(-c2ccccc2)c2ccccc12	22µM*	-13%	?	?	45µM*	32µM*
CCN(CC)S(=O)(=O)c1ccc2oc(SCC(=O)NC3CC3)nc2c1	?	21µM*	-22%	0%	13µM*	-1%
SMILES	BAZ2B block	PLK1 PBD inh	HP1b binding inh	12-LOX inh	G9a inh	JMJD2A Tudor
Cc1cc(NC(=O)CN2C(=O)NC3(CCCCC3)C2=O)ccc1N1CCCC1	-31%	-4%	2%	-12%	8.9µM*	-20%
CN1CCN(c2nc(-c3cccs3)cc(C(F)(F)F)n2)CC1	-36%	0%	11%	-11%	3%[12.7 µM]	-24%
CN(C)c1ccc(NC(=O)COC(=O)c2cc(=O)c3ccccc3o2)cc1	-31%	-10%	38%	-10%	10µM*	-15%
O=C(Nc1ccccc1O)c1ccc([N+](=O)[O-])cc1	-3%	-2%	53%	?	11%	-12%
CCCN1CCN(C(=S)Nc2sc(CC)cc2C(=O)OC)CC1	-37%	-2%	15%	-196%	50µM*	?
Cc1ccc(NC(=O)CSCc2n[nH]c(=O)[nH]2)c(Br)c1	2%	?	-9%	4%	-4%	-7%
O=C(NCc1ccccc1)c1cccc(OCC(=O)N2CCN(C(=O)c3ccco3)CC2)c1	?	-7%	0%	?	8.9µM*	40µM*
S=c1[nH]cc(-c2ccccc2)n1-c1cccc(Cl)c1	-33%	-7%	19%	5%	1.1µM*	56µM*
Oc1ccccc1C(Nc1nccs1)c1ccc2cccnc2c1O (configuration not stated)	28µM*	?	0%	-9%	.	35µM*
C=CCn1c(C)cc(/C([O-])=C(/C(=S)Nc2ccc(OC(F)F)cc2)[n+]2ccc(N(C)C)cc2)c1C	45µM*	-13%	?	?	40µM*	?
O=C(O)c1ccc(NC(=O)c2ccc(Cl)cc2)c(NC(=O)c2ccc(Cl)cc2)c1	-26%	-16%	25%	?	?	-14%
O=C(Nc1ccc(-c2nc3ccccc3s2)cc1)c1cc(-n2cnnc2)ccc1Cl	?	-12%	5%	2%	-36%[0.501 µM]	-8%
Cc1ccccc1OCCC(=O)Nc1ccc(N2CCOCC2)cc1N1CCOCC1	0%	-3%	3%	-15%	45µM*	-23%
Cc1cc(C)cc(NS(=O)(=O)c2ccc3c(c2)NC(=O)C(C)S3)c1 (configuration not stated)	-19%	.	13%	-9%	?	-4%
NC(=O)Cn1nnc(-c2ccc(CN3CCCCC3)cc2)n1	0%	-3%	43%	2%	-3%[0.501 µM]	-2%
O=C1OC(c2cccs2)=N/C1=C\c1ccc(-c2cccc(Cl)c2)o1	?	3%	8%	?	35µM*	-29%
O=C(O)CSc1nc2ccccc2[nH]1	-6%	27µM*	12%	?	?	?
Cc1ccc(-n2c(O)c(/C=N/n3cnnc3)c3ccccc3c2=O)cc1	50µM*	?	-4%	-23%	?	56µM*
Cc1ccc2nc(-c3sc4nc(C)ccc4c3N)[nH]c2c1	1%	-4%	32%	35µM*	?	-32%
O=C(Nc1nnc(-c2ccncc2)o1)C1CCCCC1	50µM*	2%	34%	-9%	?	20µM*
O=C(O)c1c(Cl)c(Cl)c(Cl)c(Cl)c1C(=O)N1CCOCC1	-27%	-6%	2%	11µM*	-18%[59 µM]	-35%
CCCCCCC(=O)N(O)C1CC(=O)N(c2ccc(Br)cc2)C1=O (configuration not stated)	-10%	?	-65%	-57%	0.63µM*	25µM*
CC(Cc1ccccc1)NC(=O)c1cc2ccccc2o1 (configuration not stated)	37%	0%	19%	-19%	-34%	11%

Compound activity from PubChem BioAssay.
